High-throughput results deposited in PubChem by National Center for Advancing Translational Sciences (NCATS).
JMJD2A Tudor: inhibitors of human JMJD2A Tudor domain. AlphaScreen JMJD2A-Tudor / H3K4me3 peptide binding. Potency, µM (series often up to 114 µM), usual class: inhibitors. 390,000 compounds, 4.4% hits. AID 504339; also: nearly all actives have a fitted effect of over 50% in size
GCN5L2 inh: blocks human GCN5L2 histone acetyltransferase; AID 504327; Q92830; 390,000 compounds, 0.21% hits; GCN5L2 HAT assay, ThioGlo1 CoA-SH fluorescence; Potency, µM (doses to about 58.9 µM), hits mostly inhibitors
Target sequence (Q92830 whole entry, looked up): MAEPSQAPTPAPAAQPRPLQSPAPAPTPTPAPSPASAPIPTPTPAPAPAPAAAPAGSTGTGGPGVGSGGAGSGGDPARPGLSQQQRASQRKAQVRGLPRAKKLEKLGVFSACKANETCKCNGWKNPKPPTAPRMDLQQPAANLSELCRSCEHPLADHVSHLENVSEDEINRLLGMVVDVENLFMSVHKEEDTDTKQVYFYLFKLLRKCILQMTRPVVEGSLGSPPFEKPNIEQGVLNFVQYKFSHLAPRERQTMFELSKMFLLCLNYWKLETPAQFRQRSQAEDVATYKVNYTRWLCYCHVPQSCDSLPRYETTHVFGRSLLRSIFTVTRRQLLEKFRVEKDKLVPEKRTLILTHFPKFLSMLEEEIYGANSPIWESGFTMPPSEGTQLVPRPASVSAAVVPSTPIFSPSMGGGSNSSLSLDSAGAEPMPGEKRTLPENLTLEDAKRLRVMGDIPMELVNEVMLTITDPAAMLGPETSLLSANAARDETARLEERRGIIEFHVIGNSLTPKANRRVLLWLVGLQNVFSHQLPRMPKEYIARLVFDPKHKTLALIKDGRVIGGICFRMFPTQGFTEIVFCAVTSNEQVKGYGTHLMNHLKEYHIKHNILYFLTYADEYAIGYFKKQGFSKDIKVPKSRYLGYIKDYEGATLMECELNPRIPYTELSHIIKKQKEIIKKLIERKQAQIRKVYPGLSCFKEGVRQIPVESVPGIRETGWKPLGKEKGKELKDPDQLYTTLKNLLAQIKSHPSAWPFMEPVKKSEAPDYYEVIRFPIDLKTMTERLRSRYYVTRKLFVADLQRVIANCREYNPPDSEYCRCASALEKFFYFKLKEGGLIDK
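GCN5L2 (20nM final) in 50mM HEPES, 0.1mM EDTA pH 7.5, 0.01% Tween-20 was preincubated 15 min at room temperature with compound, then given ThioGlo1 (50uM), H3(1-25) peptide (75uM) and acetyl-CoA (70uM); CoA-thiol fluorescence (Ex340/Em540) was read at 0 and 20 min.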
PI5P4K alpha inh: blocks human PI5P4K alpha kinase activity; P48426; PI5P4Kalpha enzyme, ADP-Glo luminescence, 60 min; stronger effect = lower value; max response, %; 330,000 compounds, 1.2% hits; AID 652105; active = max response of -50% or lower; inconclusive = between -30% and -50%; inactive = -30% or higher; also: value at the top dose of about 77 µM
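Single end-point luminescence (ADP-Glo) quantified ADP from PI5P4Kalpha turnover; ATP 5 microM final, 1 h at RT, 0.1% CHAPS and 0.28 mM EGTA in HEPES pH 7.4.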
HP1b binding inh: inhibitors of HP1-beta chromodomain binding to methylated histone tails; P83916; AlphaScreen HP1-beta / biotin-H3K9me3 peptide binding; Potency, µM (doses to about 114 µM), most hits filed as inhibitors; 390,000 compounds, 0.56% hits; AID 540317; also: nearly all actives have a fitted effect of over 70% in size
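HP1-beta protein (50 nM final) preincubated 30 min at room temperature with biotinylated H3(1-18)K9me3 peptide (50 nM) in PBS pH 7.4, 0.01% Tween-20, then compound added for 30 min. AlphaScreen streptavidin donor/nickel chelate acceptor beads (10 ug/mL final), 30 min dark, luminescence read.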
PLK1 PBD block: inhibitors of human PLK1 polo-box domain binding; P53350; Plk1 PBD binding of FITC phosphopeptide, fluorescence polarization; Potency, µM, actives largely listed as inhibitors; 360,000 compounds, 2.8% hits; also: series mostly up to about 57 µM; nearly all actives have a fitted effect of over 65% in size
BAZ2B block: BAZ2B (human) inhibition; Q9UIF8; Potency, µM (titrated, usually from 114 µM), most hits filed as inhibitors; AID 504333; AlphaScreen BAZ2B-H3K14Ac peptide displacement; 360,000 compounds, 4.4% hits; also: nearly all actives have a fitted effect of over 60% in size
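Multi-concentration screen (max 110 uM) measuring displacement of acetylated histone H3 peptide from BAZ2B by AlphaScreen, using 50 nM protein, 50 nM peptide and 10 ug/mL streptavidin donor plus Ni-chelate acceptor beads.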
Large screens that a line does not name were inactive. Shown are actives, neighbours in structure and some others; about 7% of the full set was active somewhere. Unless noted, calls follow the shape of the dose curve; as a rule, active = well fitted curve in the direction sought with a large enough effect; inconclusive = small, poorly fitted or top-dose-only effect, or another doubt; inactive = no such curve, though single readings can be large; an effect the other way counts as inactive or inconclusive.

C=CCn1c(O)c(N=NC(=S)Nc2cccc(C)c2)c2ccccc21	JMJD2A Tudor 8.9µM, HP1b binding inh inconclusive, BAZ2B block 3.2µM
COc1cc(C=NCc2ccccc2)ccc1O	none (no result: JMJD2A Tudor, GCN5L2 inh, HP1b binding inh, BAZ2B block)
CCOC(=O)Cc1csc(NC(=O)c2sc3nc4cc(C)ccc4cc3c2N)n1	JMJD2A Tudor 40µM
CCN(CC)CCCNc1ccc2ncn3c4ccc(O)cc4c(=O)c1c23	PLK1 PBD block 11µM (no result: GCN5L2 inh, BAZ2B block)
Cc1cc(C(=O)c2ccccc2)cc(C)c1O	none (no result: GCN5L2 inh, BAZ2B block)
COc1ccc2[nH]c3c(c2c1)CCN1C(=O)C(CC(=O)NCCc2ccccn2)C[C@H](C(=O)N2CCOCC2)[C@@]31CCC1CCCC1 (stereo partly specified)	JMJD2A Tudor inconclusive, PLK1 PBD block 29.9µM (no result: BAZ2B block)
CN(C)CCCN1C(=O)C(=O)/C(=C(/O)c2ccccc2)C1c1ccccn1 (stereo unspecified)	none (no result: JMJD2A Tudor, PI5P4K alpha inh, HP1b binding inh, PLK1 PBD block)
O=C1C=CC(=O)N1CCCCCCCCCCN1C(=O)C=CC1=O	JMJD2A Tudor inconclusive, PI5P4K alpha inh -51, HP1b binding inh inconclusive, PLK1 PBD block 1.2µM (no result: GCN5L2 inh, BAZ2B block)
S=C(c1ccc(-c2ccc(Br)cc2)o1)N1CCCCC1	JMJD2A Tudor inconclusive
O=C1NC(=O)N2CCSC2(Cc2ccccc2)N1 (stereo unspecified)	none (no result: GCN5L2 inh, BAZ2B block)
NNC1=N[C@H]2CS(=O)(=O)C[C@H]2S1	JMJD2A Tudor 8.91µM
O=C1CCCC(O)=C1N=Nc1c(Cl)cc(Cl)cc1Cl	JMJD2A Tudor inconclusive, BAZ2B block 50µM
O=C(CCN1C(=O)c2cccc3cccc(c23)C1=O)Nc1ccccc1	none
O=C(O)c1cc(S(=O)(=O)N2CCCCC2)ccc1N1CCOCC1	none (no result: BAZ2B block)
O=C(CNC(=O)c1ccc2c(c1)OCO2)Nc1ncccc1O	JMJD2A Tudor 56µM, BAZ2B block inconclusive
O=C(CC1C[C@H](C(=O)N2CCOCC2)[C@@]2(CCC3CCCC3)c3[nH]c4ccccc4c3CCN2C1=O)NCCc1ccccn1 (stereo partly specified)	none (no result: BAZ2B block)
CN1Cc2c(N3CCOCC3)nc3sc(C(=O)c4ccc(Br)cc4)c(N)c3c2CC1(C)C	JMJD2A Tudor 45µM, HP1b binding inh inconclusive, BAZ2B block 35µM
CC(=O)c1ccc(NC(=O)Cn2c(=O)cc(C)c3c(C)nn(-c4cccc(F)c4)c32)cc1	none (no result: PI5P4K alpha inh, PLK1 PBD block)
COc1ccc(CCNC(=O)c2cc(COc3c(C)cccc3C)on2)c(OC)c1	none
N#C/C(=C/c1ccc(-c2ccc(C(=O)O)c(Cl)c2)o1)C(=O)NCC1CCCO1 (stereo unspecified)	BAZ2B block 56.2µM
CN(C)c1ccc(C(CNC(=O)c2ccccc2Cl)N2CCc3ccccc32)cc1 (stereo unspecified)	JMJD2A Tudor 18µM, HP1b binding inh inconclusive, BAZ2B block 13µM (no result: PI5P4K alpha inh, PLK1 PBD block)
Cc1csc(NC(=O)C2C3C=CC(O3)C2C(=O)O)n1 (stereo unspecified)	JMJD2A Tudor 25.1µM (no result: PI5P4K alpha inh)
CCOC(=O)C1(CCC(C)C)CC(CSc2nc3ccccc3[nH]2)OC1=O (stereo unspecified)	BAZ2B block inconclusive (no result: PI5P4K alpha inh)
O=C(c1ccc(-c2cccc(Cl)c2Cl)o1)N1CCOCC1	none
COc1cccc(C(=O)N2CCN(Cc3ccc4c(c3)OCO4)CC2)c1OC	JMJD2A Tudor 7.94µM, BAZ2B block 79.4µM
CC(C)c1cnc2c(c1SCC(=O)Nc1cccc(F)c1)c(=O)n(C)c(=O)n2C	none (no result: PI5P4K alpha inh, PLK1 PBD block)
CCOC(=O)C(C)Sc1nc(-c2ccccc2Cl)cc(-c2ccccc2)c1C#N (stereo unspecified)	none (no result: PI5P4K alpha inh, PLK1 PBD block)
CCOc1ccc(S(=O)(=O)NCC(c2cccs2)S(=O)(=O)c2ccc(C)cc2)cc1 (stereo unspecified)	none (no result: PI5P4K alpha inh, PLK1 PBD block)
CN1CC(O)(C(O)C(O)C(O)CO)SC1=S (stereo unspecified)	PLK1 PBD block 21.2µM (no result: JMJD2A Tudor, GCN5L2 inh, HP1b binding inh, BAZ2B block)
CCN(CC)c1ccc(NC(=O)c2cc3c(OC)cccc3[nH]2)cc1	JMJD2A Tudor 15.8µM, HP1b binding inh 44.7µM, BAZ2B block 20µM
COc1ccccc1OCCC(=O)NCc1ccc2c(c1)OCO2	JMJD2A Tudor 35µM, PI5P4K alpha inh inconclusive, PLK1 PBD block 30µM
